Assay outcomes: PubChem BioAssay, National Center for Advancing Translational Sciences (NCATS)
Only some compounds are listed: those with a hit (about 11% of all), similar ones and a draw of the others.
L3MBTL1 inh: inhibitors of human L3MBTL1. Q9Y468. AlphaScreen L3MBTL1–H3K9me1 peptide binding. Potency, µM (doses to about 57.1 µM), inactives show top-dose activity, negative = inhibition, usual class: inhibitors. 230,000 tested, 0.66% active; note: % is set by controls: 0 for no effect and ±100 for the full control effect; nearly all actives have a fitted effect of over 60% in size
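L3MBTL1 (50 nM) pre-complexed 30 min with biotinylated H3(1-15)K9me1 peptide (75 nM), then compounds added for 30 min at room temperature; AlphaScreen streptavidin donor/nickel chelate acceptor beads (10 ug/mL final) read after 30 min dark incubation.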
HP1b chromo inh: HP1-beta chromodomain-methylated histone interaction inhibition; P83916; AlphaScreen HP1-beta / biotin-H3K9me3 peptide binding; Potency, µM (doses to about 114 µM), for the others: at the highest dose activity change, negative = inhibition, most hits filed as inhibitors; 390,000 tested, 0.56% active; AID 540317; note: nearly all actives have a fitted effect of over 70% in size
Target sequence (P83916 whole entry, looked up): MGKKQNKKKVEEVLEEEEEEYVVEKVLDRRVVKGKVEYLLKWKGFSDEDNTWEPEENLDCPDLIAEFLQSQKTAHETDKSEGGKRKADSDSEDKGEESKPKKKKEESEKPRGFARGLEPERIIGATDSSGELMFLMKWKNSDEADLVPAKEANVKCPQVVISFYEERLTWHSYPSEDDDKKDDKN
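HP1-beta protein (50 nM final) preincubated 30 min at room temperature with biotinylated H3(1-18)K9me3 peptide (50 nM) in PBS pH 7.4, 0.01% Tween-20, then compound added for 30 min. AlphaScreen streptavidin donor/nickel chelate acceptor beads (10 ug/mL final), 30 min dark, luminescence read.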
JMJD2A Tudor: blocks the human JMJD2A Tudor domain | AlphaScreen JMJD2A-Tudor / H3K4me3 peptide binding | Potency, µM (highest dose often 114 µM), for inactives: at the highest dose activity change, negative = inhibition, hits mostly inhibitors | 390,000 tested, 4.4% active; note: % is set by controls: 0 for no effect and ±100 for the full control effect; nearly all actives have a fitted effect of over 50% in size
G9a block: inhibitors of human histone lysine methyltransferase G9a; G9a H3K9 monomethylation, AlphaScreen, 2 h; Potency, µM (series often up to 102 µM), inactives show at the highest dose activity, negative = inhibition, usual class: inhibitors; 350,000 tested, 8.8% active; AID 504332; note: % is set by controls: 0 for no effect and ±100 for the full control effect; nearly all actives have a fitted effect of over 75% in size
Target sequence (Q96KQ7 913-1193 limits assumed): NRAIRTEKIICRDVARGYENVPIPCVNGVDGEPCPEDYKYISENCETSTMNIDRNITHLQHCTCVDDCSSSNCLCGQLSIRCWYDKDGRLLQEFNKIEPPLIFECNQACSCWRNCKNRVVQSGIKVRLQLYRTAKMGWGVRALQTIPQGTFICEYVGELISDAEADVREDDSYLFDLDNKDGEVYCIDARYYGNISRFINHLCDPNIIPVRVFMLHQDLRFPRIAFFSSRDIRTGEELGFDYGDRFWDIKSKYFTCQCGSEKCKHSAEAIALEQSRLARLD
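Compounds were preincubated with 20 nM G9a for 15 min, after which biotinylated H3K9 peptide (500 nM) and SAM (20 uM) started a 2 h room-temperature reaction. Monomethylated product was quantified by antibody-based AlphaScreen chemiluminescence.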
BAZ2B block: BAZ2B (human) inhibition | AlphaScreen BAZ2B-H3K14Ac peptide displacement | Potency, µM (doses to about 114 µM), for inactives: at the top dose activity change, negative = inhibition, usual class: inhibitors | 360,000 tested, 4.4% active | AID 504333; note: % is set by controls: 0 for no effect and ±100 for the full control effect; nearly all actives have a fitted effect of over 60% in size
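AlphaScreen displacement of biotin-H3(5-23)K14Ac peptide (50 nM final) from BAZ2B (50 nM final) in PBS pH 7.4, 0.01% Tween-20; complex preformed 30 min RT, then compounds (top 110 uM) 30 min RT, beads 20 min dark.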
* = called active by the depositor; ? = inconclusive; . = not tested or not shown; [ ] = dose if it differs, or a comment. Calls come from the whole dose curve; as a rule, active = well fitted inhibition curve with a large enough effect; inconclusive = small, poorly fitted or top-dose-only effect; inactive = no such curve, though single readings can be large or run the other way. Potency is the fitted concentration of half-maximal effect.

SMILES	L3MBTL1 inh	HP1b chromo inh	JMJD2A Tudor	G9a block	BAZ2B block
CN(CC(=O)Nc1cccc(F)c1)CC(=O)Nc1ccccc1Oc1ccccc1	.	?	10µM*	8.9µM*	25µM*
CCNc1ncc2ncc(=O)n(C)c2n1	.	.	.	-1%[12.7 µM]	.
Clc1cccc(-c2nc(-c3ccc(-c4nn[nH]n4)cc3)no2)c1	9%	24%	-25%	2%[0.501 µM]	-7%
CCC(=O)O[C@@H]1[C@H](C)O[C@H](O[C@H]2[C@@H](N(C)C)[C@H](O)[C@@H](O[C@@H]3[C@@H](CC=O)C[C@@H](C)[C@@H](O)/C=C\C=C/C[C@@H](C)OC(=O)C[C@@H](OC(=O)CC)[C@H]3OC)O[C@H]2C)C[C@]1(C)O	.	.	.	20%[21.5 µM]	.
COc1ccc(N=Nc2nc3cc(Br)c(Br)cc3n2C)c(OC)c1	?	45µM*	32µM*	?	35µM*
c1coc(C2=Nc3cccc4cccc(c34)N2)c1	-12%	?	-29%	40µM*	?
COc1ccc(-c2cn(-c3ccc(C)cc3C)c(=O)[nH]2)cc1OC	17%	33%	-9%	11µM*	-19%
CCOC(=O)C1CCN(c2nc3c(S(=O)(=O)c4ccccc4)nnn3c3ccsc23)CC1	.	35%	-5%	-16%[59 µM]	-7%
Cc1ccccc1OCCCN1CCCC1	-19%	-38%	3.5µM*	40µM*	-35%
Nc1nc(C2C(=O)CCCC2=O)cs1	-15%	5%	10µM*	-2%[12.7 µM]	45µM*
O=C(NC(=S)NCCCN1CCOCC1)c1ccc(Br)cc1	-11%	17%	-14%	-8%	-18%
CC[C@@]1(c2ccccc2)NC(=O)N(C)C1=O	.	.	.	16%[59 µM]	.
COc1ccc(Nc2nc(N)c3cc(OC)c(OC)cc3n2)cc1	.	-1%	?	?	?
CCC(CC)c1nnc(NC(=O)c2cc(-c3ccccc3)nc3ccccc23)s1	1%	37%	-9%	45µM*	10%
Cc1ccc(S(=O)(=O)c2nnn3c2nc(N2CCN(c4ccc(F)cc4)CC2)c2cc(Cl)ccc23)cc1C	.	25%	-6%	8%[59 µM]	1%
CCOC(=O)c1oc2nc(C)c3c(c2c1N)CC(C)(C)OC3	-5%	?	16µM*	?	-26%
O=C(CN1CC(=O)Nc2ccccc21)Nc1ccc(F)c(F)c1	.	51%	-5%	8.9µM*	-1%
COc1cc(C(=O)NC(C)c2ccc(-n3ccnc3)cc2)cc(OC)c1C (stereo unspecified)	.	-5%	79µM*	3.5µM*	50µM*
Cc1cc(C)cc(NC(=O)C(NS(=O)(=O)c2cccc3nsnc23)c2ccccc2)c1 (stereo unspecified)	.	-8%	?	-5%[59 µM]	.
Oc1c(Br)cc(Br)cc1-c1nc2ccccc2s1	.	30%	6%	-48%[59 µM]	-1%
Cc1ccc(CCNC(=O)CCSCc2ccccc2F)cc1	.	24%	-18%	2%[59 µM]	2%
CCN1CCN(c2ccc(S(=O)(=O)N3CCOCC3)cc2NC(=O)C(C)Oc2ccc(Cl)cc2)CC1 (stereo unspecified)	-6%	2%	-25%	11µM*	-31%
O=C(Nc1ccc(F)cc1F)C1CCN(S(=O)(=O)c2ccc3[nH]c(=O)ccc3c2)CC1	.	28%[57 µM]	2%	0%[59 µM]	0%
CC(=O)c1ccc(N2CC(C)(C)C2=O)cc1	?	7%	-15%	0%	-3%
N#CCCn1c(=O)c(-c2ccc(F)cc2)nc2cnc(Oc3ccccc3)nc21	.	.	.	5%[12.7 µM]	.
COc1cccc(Nc2nc(NCC3CCCO3)c3ccccc3n2)c1 (stereo unspecified)	.	-6%	-35%	45µM*	-31%
